Measured values reported in PubChem BioAssay AID1894 (NMMLSC, 2009).
In all, about 5,900 compounds went through this assay and about 100 (1.7%) were called active.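 How the source made its calls: active means binding response below 72% of control, or above a set upper limit, though filed actives all read lower; inactive means the rest.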 Many of the other results were omitted from the sample, so actives are more common in it than they were.

Target: Mitogen-activated protein kinase kinase kinase 3 (Homo sapiens) (UniProt Q99759)
Sequence (Q99759 whole entry, looked up): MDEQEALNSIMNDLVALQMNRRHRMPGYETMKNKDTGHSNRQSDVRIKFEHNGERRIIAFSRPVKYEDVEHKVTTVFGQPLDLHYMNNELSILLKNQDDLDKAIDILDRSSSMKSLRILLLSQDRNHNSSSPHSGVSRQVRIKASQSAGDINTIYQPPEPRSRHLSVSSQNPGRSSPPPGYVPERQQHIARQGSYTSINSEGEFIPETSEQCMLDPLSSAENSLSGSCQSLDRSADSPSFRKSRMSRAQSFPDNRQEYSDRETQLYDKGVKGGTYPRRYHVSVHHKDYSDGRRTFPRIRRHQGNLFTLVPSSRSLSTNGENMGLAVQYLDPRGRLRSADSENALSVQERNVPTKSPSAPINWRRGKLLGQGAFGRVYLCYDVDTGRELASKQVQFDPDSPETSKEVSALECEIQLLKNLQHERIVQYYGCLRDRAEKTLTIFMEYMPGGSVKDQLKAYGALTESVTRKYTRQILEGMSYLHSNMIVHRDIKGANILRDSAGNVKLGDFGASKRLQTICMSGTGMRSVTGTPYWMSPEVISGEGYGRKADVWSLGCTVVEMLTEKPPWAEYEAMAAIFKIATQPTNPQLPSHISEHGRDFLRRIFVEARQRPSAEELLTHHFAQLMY
Assay: MEKK3 wild-type PB1 binding to MEK5, inhibitors, confirmation, biochemical, bead multiplex flow cytometry, single concentration, wildtype (AID 1894);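 further: 100% = DMSO only wells and 0% = binding blocked by excess unlabeled MEK5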
Conditions: Alexa488-MEK5 binding to MEKK3, at 10 µM, hits give low values

Binding response (% of control), inactive:
COc1ccc(SC[C@H](Cc2ccccc2)N2CCN(CCc3ccccc3)CCC2=O)cc1 107%
O=C(Cc1cccc2ccccc12)Nc1ccc2oc(-c3ccccc3)nc2c1 102%
O=C(Cc1cccs1)N/N=C/c1ccc(OCc2ccccc2)cc1 104%
CN(C)CCCN(C(=O)COc1ccccc1)c1nc2c(Cl)cccc2s1 108%
CSCC[C@H](NC(=O)CCCn1nnc2ccccc2c1=O)C(=O)O 102%
Cn1ccc(=Nc2ccc(NC(=O)c3ccc(N=c4ccn(C)c5ccc([N+](=O)[O-])cc45)cc3)cc2)cc1 105%
CCN1CCN(c2nc(Nc3cc(OC)ccc3OC)nc(Nc3cc(OC)ccc3OC)n2)CC1 106%
CN(C)c1ccc(/C=C2\NC(=S)N(Cc3ccccc3)C2=O)cc1 99%
O=C(O)C1CCN(c2ccc([N+](=O)[O-])cc2[N+](=O)[O-])CC1 102%
COc1ccc(C2CC(c3cccs3)=NN2c2nc(C)c(C(C)=O)s2)cc1OC (stereo unspecified) 97%
Cc1cc2cc(CNC(=O)c3cccs3)ccc2[nH]1 77%
Cn1c(=NC(=O)CSCC(=O)N2CCOCC2)sc2ccccc21 86%
O=C(COC(=O)CNC(=O)c1ccco1)Nc1ccc(F)cc1 103%
Cc1c(CN2CCC(CO)(CCOc3ccccc3)CC2)[nH]c2ccc(Cl)cc12 112%
COc1ccccc1NC(=S)N1CCN(c2ccc(F)cc2)CC1 102%
O=C(CC1SCCNC1=O)Nc1ccc(Cl)c(Cl)c1 (stereo unspecified) 106%
CCNC(=O)CSc1nc(-c2ccccc2)cs1 104%
CC(C)(C)NC(=O)c1cccc(NC(=O)Cc2ccc(Br)cc2)c1 101%
CC(=O)Nc1ccc(N2CCOCC2)c(C(=O)Nc2cccc(C)c2)c1 105%
O=C(c1ccc(Br)o1)N(c1ccccn1)C1CCCCC1 98%
Cc1ccccc1C(=O)NNC(=O)CN1C(=O)c2ccccc2C1=O 93%
CCOC(=O)c1cc2c(nc1NC(=S)Nc1ccccc1)CC(C)(CC)OC2 (stereo unspecified) 102%
O=C(O)c1cccnc1NC1CCCC1 108%
O=c1[nH]c(=S)[nH]c2[nH]c(=S)[nH]c12 100%
CC(C)CC(=O)NC(=S)Nc1cc(C(=O)O)ccc1Cl 104%
COc1ccccc1OCCNCC(O)COc1cccc2[nH]c3ccccc3c12 (stereo unspecified) 100%
